In the library only some 0.93% were active in any assay of this set; here they are far more common.
TRPML1 ag: qHTS for Agonists of the Human Mucolipin Transient Receptor Potential 1 (TRPML1); 410,000 tested, 0.12% active; activation, % (no concentration beside the values); Mucolipin-1 (Homo sapiens), Q9GZU1; TRPML1-expressing cells, Ca2+ dye fluorescence, FDSS; in the data active = activation above about 50%; inconclusive = mostly about 30% to 49%; note: 0% is about no effect
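Cells: TRPML1-DL, 1X Tet inducer, ~16 h at 37 degrees C/5% CO2. Dye: ABD Ca8 no-wash + quencher, 45-90 min RT. Read: 10 s baseline, compound add, 110 s agonist phase; 54-4 EC80 (4uM final), 110 s antagonist phase.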
TRPML1 inh: qHTS for Inhibitors of the Human Mucolipin Transient Receptor Potential 1 (TRPML1) | Mucolipin-1 (Homo sapiens), Q9GZU1 | TRPML1-inducible cells, Ca2+ dye fluorescence, FDSS; active compounds read low; inhibition of EC80 agonist-evoked calcium signal | activity change, negative = inhibition, % (no concentration beside the values) | 390,000 tested, 0.02% active; in the data active = activity change below about -50%; inconclusive = between about -30% and that limit;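 note: stimulus is agonist 54-4 at its EC80 concentration; % is set by controls: 0 for no effect and ±100 for the full control effect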
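Calcium fluorescence in TRPML1-DL cells induced overnight with Tet: a 110 s read after compound pin addition, then a 110 s antagonist read after challenge with 54-4 at 4 uM final (EC80).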
PTHR1 ag: qHTS for PTHR1 Agonists: Primary Screen. Parathyroid hormone/parathyroid hormone-related peptide receptor (Homo sapiens), Q03431. HEK293 GP2 PTHR1 cells, GloSensor cAMP luminescence, 1 h. Potency, µM (highest dose often 115 µM), inactives show at the highest dose activation, most hits filed as activators. 410,000 tested, 0.075% active. AID 743266, 2014; note: potency is the fitted concentration of half-maximal effect; nearly all actives have a fitted effect of over 55% in size
Target sequence (Q03431 whole entry, looked up): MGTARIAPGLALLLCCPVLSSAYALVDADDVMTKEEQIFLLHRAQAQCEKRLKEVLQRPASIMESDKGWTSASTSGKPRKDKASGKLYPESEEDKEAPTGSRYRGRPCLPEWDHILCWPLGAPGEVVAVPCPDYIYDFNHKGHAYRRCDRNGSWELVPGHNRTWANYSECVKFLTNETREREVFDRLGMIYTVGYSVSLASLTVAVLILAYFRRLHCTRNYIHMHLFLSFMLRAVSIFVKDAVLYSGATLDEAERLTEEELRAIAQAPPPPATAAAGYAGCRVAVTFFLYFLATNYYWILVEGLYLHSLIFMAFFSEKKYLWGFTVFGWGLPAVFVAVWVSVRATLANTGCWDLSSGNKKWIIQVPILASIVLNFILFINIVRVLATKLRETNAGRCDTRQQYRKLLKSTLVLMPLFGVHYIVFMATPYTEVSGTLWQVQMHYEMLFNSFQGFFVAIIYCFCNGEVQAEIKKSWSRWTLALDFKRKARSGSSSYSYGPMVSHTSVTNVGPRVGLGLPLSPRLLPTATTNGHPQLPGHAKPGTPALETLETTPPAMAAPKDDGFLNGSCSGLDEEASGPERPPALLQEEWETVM
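HEK-293-derived GP2 cells expressing PTHR1 and a GloSensor cAMP reporter, 3,000/well, plated overnight, given luciferin plus IBMX (each 0.5 mM as added) for 1 h at 37 °C, then compound for 1 h at 37 °C. Luminescence was read after 15 min at room temperature.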
TRHR agonist: qHTS for Small Molecule Agonists and Allosteric Enhancers of Human TRH Receptor: Primary Screen for Agonists | Thyrotropin-releasing hormone receptor (Homo sapiens), P34981 | TRHR cells, calcium flux fluo-8, FDSS agonist mode | activation, % at 2 µM | 360,000 tested, 0.18% active; in the data active = activation above about 30%; note: 0% is about no effect
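TRHR-expressing cells loaded with fluo-8 calcium dye; 23 nL library compound pin-transferred, kinetic FDSS fluorescence (Ex 480/Em 530) recorded about 180 s for agonist-induced calcium release, before a 10 nM TRH EC20 addition for potentiator mode.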
TRHR PAM: qHTS for Small Molecule Agonists and Allosteric Enhancers of Human TRH Receptor: Primary Screen for Enhancers | Thyrotropin-releasing hormone receptor (Homo sapiens), P34981 | TRHR cells, fluo-8 calcium fluorescence, EC20 TRH enhancement | AID 493056, 2011 | enhancement, % at 2 µM | 360,000 tested, 0.66% active; in the data active = enhancement above about 30%; note: 0% is about no effect
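Enhancer read-out: after compound pinning and an initial kinetic agonist-mode read, an EC20 of TRH (10 nM final) was injected and fluo-8 calcium signal (Ex 480/Em 530) followed at 1 s/cycle for 100 cycles in TRHR-expressing cells.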
GLP1R cytotox: qHTS of GLP-1 Receptor Inverse Agonists: Cytotox Screen; HEK293 cAMP-luciferase reporter cells, luminescence, 24 h; Potency, µM (top dose mostly 38.3 µM), for inactives: at the highest dose activity change, negative = inhibition, usual class: inhibitors; 410,000 tested, 0.13% active;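 note: loss of luciferase light is scored as toxicity; potency is the fitted concentration of half-maximal effect; % is set by controls: 0 for no effect and ±100 for the full control effect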
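Luminescence readout: signal drop marks cytotoxicity. Plated cells grew 12 h at 37 °C, 5% CO2, received 23 nL compound for 24 h, then got luciferase reagent, read after 12 min at RT.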
* hit, by the source's call; i = inactive; ? = inconclusive; . = no result shown; [ ] = dose if it differs, or a comment. Unless noted, calls come from the whole dose curve; as a rule, active = well fitted curve in the direction sought with a large enough effect; inconclusive = small, poorly fitted or top-dose-only effect, or another doubt; inactive = no such curve, though single readings can be large; an effect the other way counts as inactive or inconclusive.

SMILES	TRPML1 ag	TRPML1 inh	PTHR1 ag	TRHR agonist	TRHR PAM	GLP1R cytotox
CCN1/C(=C/c2ccc3cc(C)cc(C)c3[n+]2CC)Sc2cc(C)ccc21	24	-24	-87%	21	35*	?
CCNC(=O)NC(=O)CN(C)c1ccccc1	0	-3	29%	0	34*	5%
Cc1ccc(S(=O)(=O)N2CCN(c3nc(-c4ccc(CN5CCOCC5)s4)nc4ccccc34)CC2)cc1	-1	.	.	.	.	.
COc1cc(N/N=C(\C)c2ccc(O)c(C)c2)nc(-c2ccccc2)n1	2	13	i	0	34*	-23%
Clc1ccc(Cn2ccc(C3CC3)n2)cc1	1	-10	-2%	-1	-5	-1%
CCOc1cc(/C=C2\CCC/C(=C\c3cc(Cl)c(O)c(OCC)c3)C2=O)cc(Cl)c1O	7	23	-10%	9	0	11µM*
O=C(O)CCCCNCc1ccccc1	1	-3	-3%	-1	-4	10%
O=S(=O)(c1ccc(Br)cc1)N1CCN(c2nc(-c3cccs3)nc3ccccc23)CC1	-1	.	.	.	.	.
Cc1ccc2nc(/C(C#N)=C/c3ccc(-c4ccccc4C(=O)O)o3)[nH]c2c1	?	-16	-18%	70*	1	142%
CCOC(=O)C1(Cc2ccc(Cl)cc2)CCN(C(=O)C2CCCO2)CC1 (centres undefined)	0	-1	i	0	1	8%
COC(=O)C1=C(C(C)=O)C(c2ccc(C(=O)OC)cc2)n2nnnc2N1 (centres undefined)	-1	22	-10%[57.5 µM]	1	-7	?
COc1cc2nc(N3CCOCC3)nc(NC(C)C)c2cc1OC	-1	.	.	.	.	.
COc1cccc(N2CCN(C(=O)C(CCSC)NS(=O)(=O)c3ccc4c(c3)oc(=O)n4C)CC2)c1 (centres undefined)	1	21	-24%	0	4	1%
O=C(CNC(=O)c1ccc2ccccc2c1)OC(C(=O)Nc1cc(C(F)(F)F)ccc1Cl)c1ccccc1 (centres undefined)	.	.	.	3	-11	.
Cc1ccc(NC(=S)Nc2ccccn2)c(C)c1	2	3	-16%	0	-3	5µM*
CC1CCN(C(=O)c2ccccc2NC(=O)Nc2ccccc2)CC1	0	-5	i	0	-3	8%
O=C(Cc1ccc(OCCCCc2ccccc2)cc1)NO	0	.	.	.	.	.
CCOc1ccc(C2CC(c3ccc(OC)cc3)n3ncnc3N2)cc1 (centres undefined)	3	15	-24%	2	1	-6%
O=c1oc2c3c4c(cc2c(C(F)(F)F)c1CCN1CCOCC1)CCCN4CCC3	91*	-26	-18%	95*	4	230%
Cc1ccc(N2CCN(C(=O)c3cnn(-c4ccc(F)cc4F)c3C3CCN(C(=O)OC(C)(C)C)CC3)CC2)c(C)c1	58*	-10	25%	2	13	4%
Cc1cc2nc3s/c(=C/c4ccc(-c5ccccc5C(=O)O)o4)c(=O)n3c2cc1C	11	2	-25%	77*	-1	47%
CCSC1=NSC2=NC(=O)/C(=C\c3coc4ccccc4c3=O)C(=N)N12	77*	-1	-30%	179*	52*	19%
Cc1cccnc1NC(=O)CCNS(=O)(=O)c1ccc2c(c1)c(=O)n(C)c(=O)n2C	1	-1	-21%	0	35*	2%
C=CCn1c(SCC)nc2ccccc2c1=O	-1	.	.	.	.	.
Cc1cnnc2ccccc12	0	.	.	.	.	.
COc1cc(OC)cc(C(=O)Nc2nnc(NC(=S)Nc3ccccc3)s2)c1	0	-11	-11%	1	36*	-2%
C[N+]1(CC(=O)c2ccc(Oc3ccc(C(=O)C[N+]4(C)CCOCC4)cc3)cc2)CCOCC1	-1	.	.	.	.	.
CN1CCN(c2nc3nonc3nc2N2CCN(C)CC2)CC1	4	0	i	0	32*	-17%

Screening results: PubChem BioAssay, National Center for Advancing Translational Sciences (NCATS)
